# Experimental data reported in ChEMBL document CHEMBL3988442, “University of Dundee, Small-Polar-MMV Screening Library” (2021).
# Among all 48,000 compounds or so, about 13,000 (27%) showed an effect of 50% or more. The list shows a part of the results.
# Test system: Wolbachia pipientis
# Assay: Anti-Wolbachia Cell-Based Screen
# Assay type: functional
# Parameters: scale not given: in the data most compounds retested in dose-response had high values
# Settings: 5 µM
row,SMILES,Percent Effect [%]
1,CC(C)S(=O)(=O)CCN1CCN(C(C#N)c2ccccc2)CC1 (centres undefined),88.63
2,Cc1ncnc2c1CCN(Cc1nccs1)CC2.O=C(O)C(F)(F)F,-9.134
3,COc1cc(N2CCC3(CC2)OCC(=O)NC3C)ncn1 (centres undefined),115.6
4,CCC(CNC(=O)CNC(C)=O)Oc1cccc(F)c1 (centres undefined),-13.27
5,O=C(NC1COC2(CCN(Cc3ccccn3)CC2)C1)c1ccccn1.O=C(O)C(F)(F)F (centres undefined),-3.603
6,O=c1cc(N2CCCC2)cnn1Cc1noc(C2CCCO2)n1 (centres undefined),-13.05
7,CNC(=O)C1(CCCc2cccnc2)CCCCN1 (centres undefined),-7.533
8,CCc1cnc(NCC2OCCc3ccccc32)nc1 (centres undefined),32.64
9,COc1ccc(-c2nnc([C@H]3CCN(C4CCC4)C3)o2)cc1,-7.791
10,Nc1nccnc1CC1CCCN(Cc2ccnc3ccccc23)C1 (centres undefined),254.5
11,CC(=O)N1CCN(Cc2ccc3c(c2)OCCO3)CC(O)C1 (centres undefined),-5.239
12,O=C(CN(Cc1ccco1)C1CC1)Nc1ccc(Br)cn1,5.807
13,O=C(c1cscn1)N1C[C@H]2CN(Cc3nccs3)C[C@H]2C1,-12.17
14,C/N=C1\c2cc3cc(OC)ccc3n2CCN1C.Cl,97.02
15,O=C(c1cc(F)cc(Cl)c1)N1CCN(CCO)[C@@H]2CS(=O)(=O)C[C@@H]21,-9.741
16,O=c1[nH]nc2c(N3CCC(NC4CCOCC4)CC3)nccn12,113.4
17,Cc1noc2ncc(S(=O)(=O)Nc3cc(C(C)(C)C)n[nH]3)cc12,-0.8197
18,CCC1=N[C@@]2(CC[C@@H]3CN(CC(C)C)C[C@@H]32)C(=O)N1.O=C(O)C(F)(F)F,-10.58
19,Cc1ccc(CCCC(=O)N(C)CCN2CCOCC2)cc1,-4.729
20,Cc1nnc(CN2CCC(Oc3ccc(F)cc3)CC2)o1,-12.54
21,CN(C)c1cc2c(nn1)CCN(C(=O)c1cc3c(s1)CCC3)C2,9.509
22,CO[C@H]1CN(C(C)C)C[C@@H]1NC(=O)c1cc(-c2ccccc2O)n[nH]1,3.341

row,SMILES,Percent Effect [%]
1,CCCc1cc(N2CCCCC2Cn2cc(C)cn2)n2ncnc2n1 (centres undefined),-0.9521
2,O=C(NCC1CC1)[C@@H]1C[C@@H]2CCN(Cc3ccoc3)C[C@@H]2O1,93.16
3,CC(C)CC1SCC(=O)Nc2c1cnn2-c1ccc(F)cc1 (centres undefined),52.58
4,COCC(NC(=O)c1ccc(O)nc1)c1ccc(C)o1 (centres undefined),3.678
5,Cc1ccc(F)c(C(=O)N2C[C@@H](C(=O)O)[C@H](c3ccncc3)C2)c1Cl,-4.386
6,COc1nn(C)cc1C(=O)N1CCC(c2nnc(-c3ccsc3)o2)CC1,120.9
7,COc1ccc2c(c1)CCCN2C(=O)NC1CCCCNC1=O (centres undefined),-4.83
8,CS(=O)(=O)c1nccn1CCOc1ccccc1F,21.64
9,CCN(CC)CC[C@H]1CN(C(=O)C2CCC2)CC[C@H]1CC(=O)O,-6.679
10,COc1ccc(CCn2ccnc2-c2cc3n(n2)CCCNC3)cc1,-17.25
11,COCCNS(=O)(=O)c1cccc2c1CN(C(=O)c1ccccc1)CC2,14.65
12,NC(=O)c1c[nH]nc1NC(=O)c1cccc(Cl)c1,101.4
13,CCCC1(NC(=O)C(c2ccccc2C)N(C)C)CC1 (centres undefined),5.158
14,OCC(CO)Nc1cccc(C(F)(F)F)n1,-11.08
15,CC(C)COC(=O)N1CCCN(C(=O)c2ccnc(N(C)C)c2)CC1,6.425
16,Cn1ccnc1CN1CCC(CCC(=O)Nc2ccccc2Cl)CC1,11.71
17,COc1ccccc1CN(C)C(=O)CN1C(=O)OC[C@@H]1c1ccccc1,-5.71
18,Cc1cc(C)cc(CN2CCN(C(=O)C3CCC3)[C@@H]3CS(=O)(=O)C[C@@H]32)c1,5.878
19,O=c1oc(-c2ccc(F)cc2)nn1CN1CCN(C2CCCC2)CC1,-7.879
20,Cc1ccc(N2CCC(NCc3cnc(C4CCC4)s3)CC2)nc1,10.22
21,O=S(=O)(NCC1(O)CCOc2ccccc21)c1ccc(Cl)s1 (centres undefined),-0.7436
22,Cc1ccc(C(=O)NC2CCOc3ccccc32)cc1S(C)(=O)=O (centres undefined),118

row,SMILES,Percent Effect [%]
1,C=Cn1ncc(CN2C[C@@H]3CCCN3C[C@H]2Cc2ccccc2)c1C,116.6
2,Cc1ccc(OC2(C(=O)O)CCN(C(=O)c3ccc(F)cc3)CC2)cn1,-2.115
3,CCN1CCN(Cc2nc(Cc3ccccc3)n[nH]2)CC1,2.697
4,Cc1c(C(=O)NC(CN2CCCC2=O)c2ccccc2)cnn1C (centres undefined),-6.718
5,CCNC(=O)N1CCCCC1CCO (centres undefined),-12.11
6,CCO[C@H]1C[C@@H](O)C12CCN(S(=O)(=O)c1ccccc1OC)CC2,-9.049
7,O=C(c1cc(C2CC2)[nH]n1)N1CCN(c2nccs2)CC1,-6.646
8,c1cnc(OCc2nnc3n2CCN(CC2CC2)C3)nc1,-18.49
9,COc1ccnc(N2CCN(C(=O)CCc3cnn(C)c3)CC2)n1,36.6
10,CC(=O)N1CCN(C)CC(COCc2ccccc2)C1 (centres undefined),-1.846
11,COc1ccc(-c2nnc(C(C)N3CCC4(CC3)OCCO4)o2)cc1 (centres undefined),-10.61
12,COc1cccc(N2CCN(C(=O)C(O)CC(C)C)CC2=O)c1 (centres undefined),12.91
13,NC(=O)C1CCCN1c1cc(N2CCc3ccccc3C2)ncn1 (centres undefined),-10.01
14,O=C(NCc1cc[nH]n1)N1CCN(c2ccccc2Cl)CC1,14.41
15,Cc1nn(C)cc1CN1CCCCCC1c1ccc(Cl)cc1 (centres undefined),98.47
16,CN(C)c1ccc2c(c1)CN(C(=O)c1ccco1)C2c1cnco1 (centres undefined),6.499
17,c1cncc(-c2cccc(-c3ccn(CCN4CCCCC4)n3)c2)c1,18.24
18,CCSCCC(=O)NCc1cnn(-c2ccc(F)cc2F)c1,1.546
19,CCc1ccc(CN2CCCC(CO)(CCOC)C2)cc1 (centres undefined),-6.434
20,CN(C)S(=O)(=O)c1ccc(CNC(=O)C2CC(=O)N(C(C)(C)C)C2)cc1 (centres undefined),129.4
21,CCC(c1nc(C(C)C)nn1-c1ccncc1C)n1cccn1 (centres undefined),-1.289
22,Cn1cc(CNC2CCc3ncnn3C2)c(-c2cccnc2)n1 (centres undefined),-2.662

row,SMILES,Percent Effect [%]
1,CC(C)Nc1nc(O)cc(C2CC(=O)N(C3CCCCC3)C2)n1 (centres undefined),137.6
2,CCOc1cc2c(cc1C(=O)O)CCC2,-16.22
3,CC(=O)N1CCn2c(-c3cccc(F)c3)cnc2C12CCNCC2.O=C(O)C(F)(F)F,7.148
4,CC(=O)N1CCC2(CC1)CC(C(C)C)=NO2,118.9
5,COCCn1cc(C(=O)N2CCCC2c2cccc(F)c2)ccc1=O (centres undefined),1.276
6,CN1CCN(c2ccc(NC(=O)c3ccccn3)c(C(F)(F)F)c2)CC1,-8.677
7,Cn1ncc2c(NCCC34CCCN3CCC4)nc(C3CCCC3)nc21,4.055
8,O=C(CC1OCCc2ccccc21)NCCn1cccc1 (centres undefined),-19.46
9,Cn1nnc2c1C(COCc1ccccn1)CN(C(=O)c1ccsc1)C2.O=C(O)C(F)(F)F (centres undefined),-2.517
10,O=C(O)c1cc(-c2ccoc2)cc(S(=O)(=O)NCc2ccccn2)c1,3.348
11,Cn1cccc1C(=O)N1CCCCC1c1[nH]ncc1S(C)(=O)=O (centres undefined),102.3
12,Cc1ccc2c(c1)SCC(=O)N2Cc1noc(C2CC2)n1,92.98
13,CN(Cc1cccnc1)C[C@@H]1OC[C@H]2CN(Cc3ccco3)CC[C@H]21.O=C(O)C(F)(F)F.O=C(O)C(F)(F)F.O=C(O)C(F)(F)F,9.505
14,CCC(NCCn1cc(C)cn1)C(=O)Nc1cc(C)on1 (centres undefined),-26.17
15,O=C(O)C1(Cc2cc(-c3cccc(F)c3)no2)CCOCC1,-9.48
16,COCc1noc(-c2ccc(N3CCCC3c3ccc(F)cc3)nc2)n1 (centres undefined),17.95
17,O=C(NC1CC1)[C@H]1COC[C@H]2CN(c3ncc(F)cn3)C[C@H]21,-1.694
18,CC(Cn1cccn1)NCc1csc(-c2ccc(F)cc2)n1 (centres undefined),3.098
19,Cc1nn(C)c(N2CCOCC2)c1CNC(c1cccs1)C(C)C (centres undefined),11.33
20,CCC(NC(=O)c1cc(CC(C)C)nn1C)c1cccc(C)n1 (centres undefined),-23.09
21,COC(=O)CNC(=O)c1nc(-c2ccccc2OC)c2cnccn12,100.8
22,CNC(=O)[C@H]1CC[C@@H]2[C@@H](CCN2C(=O)N(C)C)O1,-9.576

row,SMILES,Percent Effect [%]
1,Cc1ccc(N2CCN(c3ccccc3C)CC2C)nn1 (centres undefined),-2.059
2,Cc1nc(C)n(CC2CCCN(CC(=O)Nc3nncs3)C2)n1 (centres undefined),-5.341
3,CC(C#N)CN(C)Cc1ccc(Cl)c2cccnc12 (centres undefined),-6.534
4,COc1cccc(CC(=O)N2CCc3nc(C(N)=O)sc3CC2)c1,-1.696
5,Cc1nc(CNCc2c(C)nn(C)c2N2CCOCC2)cs1,-13.32
6,O=C(O)C(F)(F)F.c1c2c(nn1CC1CCOCC1)C(CNC1CCOCC1)OCC2 (centres undefined),-44.92
7,CCc1nc(CC)n(CC(=O)NCc2cccc(C)c2)n1,86.53
8,CC(C)N(C)Cc1nnc2n1CCCN(C(=O)C1CCCO1)C2 (centres undefined),-11.05
9,Cc1ccc(C(=O)NC2CCCN(S(C)(=O)=O)C2)c(=O)[nH]1 (centres undefined),107.3
10,COCC1c2nnn(C)c2CCN1C(=O)Cc1ccccn1 (centres undefined),111.4
11,CCOC(=O)c1nnc2ccccc2c1N1CCOC(C)(C)C1,7.014
12,CC(=O)N1CCC2(C1)c1ccccc1S(=O)(=O)N2Cc1ccccc1 (centres undefined),103.8
13,c1csc(N2CCCN(Cc3noc(C4CC4)n3)CC2)n1,107.3
14,CCOC(=O)C(C)Nc1ccc(CCN2CCOCC2)cc1 (centres undefined),97.92
15,Cc1cnn(-c2cccc(N3CCN(c4cc(C)nc(C)n4)CC3)n2)c1,4.719
16,CN(C)S(=O)(=O)c1ccc(-c2nc(C#N)c(NC3CCCCC3)o2)o1,126.8
17,CS(=O)(=O)N1C[C@@H](F)[C@@H](OCc2nc3ccccc3o2)C1,18.73
18,CC(C)C(C)NC(=O)Nc1ccc(CS(=O)(=O)C(C)C)cc1 (centres undefined),98.92
19,Cc1cccc(C(C(=O)N(C)CCc2cn[nH]c2)N(C)C)c1 (centres undefined),-40.91
20,COc1cccc(F)c1-c1nc2c([nH]1)c(C1CC1)nn2C,3.42
21,CSC(C)C(=O)N1CCCN(Cc2cnn(C(C)C)c2)CC1 (centres undefined),-3.847
